The values below are quoted from earlier work in PubChem BioAssay AID977611.

The data set is described as follows: PubChem AID 977611. Particulars: PDB protein-ligand complexes, literature Kd.

The whole screen tested about 3,900 compounds, of which about 3,900 (100%) were called active. The limit is not given here; nearly all actives have Kd up to about 4200 µM. So high a share suggests a set chosen from earlier hits. The list shows a part of the results. Peptide text beside a SMILES is read from it.

As for `CCc1cn([C@@H]2O[C@H](CO)[C@@H](O)[C@H]2O)c2ncnc(N)c12`, for the setting “protein: Adenosine kinase ADK, PDB entry 4pvv”, the Kd was 0.33 µM (active). Regarding `CNc1ncnc2c1ncn2[C@@H]1O[C@H](CO)[C@@H](O)[C@H]1O`, the Kd (protein: YTH domain-containing family protein 2 YTH-YTHDF2, PDB entry 4rdn) was 1.2 µM (active).

Take `O[C@@H]1[C@H](O)[C@@H](CO[P+](O)(O)O)O[C@H]1n1cnc2c(NC3CCCC3)ncnc21`: the Kd (protein: 2'-deoxynucleoside 5'-phosphate N-hydrolase 1, DNPH1 (RCL), PDB entry 4kxl) is 0.6 µM (active). Consider `CN(C)[C@@H](Cc1cnc[nH]1)C(=O)O`, for which the Kd by setting is: (protein: Histidine-specific methyltransferase EgtD, PDB entry 4pin) 4 µM (active); (protein: Histidine-specific methyltransferase EgtD, PDB entry 4pio) 2 µM (active). For `C=C1C/C=C/[C@H](OC)[C@H](OC(N)=O)C(=C)C[C@@H](C)[C@@H](O)[C@@H](OC)C[C@H](C)CC2=C(OC)C(=O)C(C)=C(NC1=O)C2=O`, the Kd (protein: ATP-DEPENDENT MOLECULAR CHAPERONE HSP82, PDB entry 4as9) was 16.3 µM (active).

On to `OCc1cn([C@H]2O[C@H](CO)[C@@H](O)[C@H](O)[C@@H]2O)nn1`, for which, where the note is “protein: Concanavalin-A ConA, PDB entry 4pf5”, the Kd was 3.3 µM (active).

As to `CCC(=O)O[C@H](CCOCc1ccccc1)[C@@H](C)[C@H](O)[C@@H](C)CCC(=O)[C@H](C)[C@H](OC(C)=O)[C@H](C)/C=C/N(C)C=O`, the Kd (protein: Actin, alpha skeletal muscle, PDB entry 4k42) is 0.285 µM (active). Turning to `NC1N=C2NN=C(CC(=O)O)C(=O)C2C(=O)N1` (stereo unspecified), where the note is “protein: Dihydropteroate Synthase, PDB entry 4dai”, the dissociation constant (Kd) was 0.11 µM (active). For `O=C1NC(=O)[C@H](Cc2ccccc2)N1`, the Kd (protein: Mhp1, PDB entry 2JLO) was 54 µM (active). In the case of `O=C1N=C(Cc2cccc(Br)c2)C(=O)N1`, the Kd (protein: nucleobase-cation-symport-1 family hydantoin transporter Mhp1, PDB entry 4d1c) is 2 µM (active).

As for `CCCCCCCCC(=O)c1cc(O)c(O)c(O)c1`, the Kd (protein: Nuclear receptor subfamily 4 group A member 1, PDB entry 4jgv) was 0.27 µM (active). Take `C[C@]12CC(=O)[C@H]3[C@@H](CCC4=CC(=O)CC[C@@]43C)[C@@H]1CC[C@@H]2C(=O)CO`: for the setting “protein: Phospholipase A2 VRV-PL-VIIIa, PDB entry 4qf7”, the Kd was 0.0025 µM (active). On to H-GALGGAKQAGAV-OH, for which, under “protein: Clumping factor A (ClfA), PDB entry 2vr3”, the Kd was 10.5 µM (active). With H-QQHHLGGAKQAGDV-OH, the Kd (protein: FIBRONECTIN-BINDING PROTEIN A, PDB entry 4b60) was 3.7 µM (active).

Consider H-LESKPYNPFEEEEED-OH, for which the Kd (protein: C-terminal domain of EH domain-containing protein 1, PDB entry 2ksp) is 57 µM (active). For H-FNYESTNPFTAK-OH, under “protein: EH domain-containing protein 1 C-terminal domain, PDB entry 2kff”, the dissociation constant (Kd) was 245 µM (active).

Turning to H-KSAVTTVVNP-OH, the dissociation constant (Kd) (protein: Integrin beta-1-binding protein 1, PDB entry 4dx9) is 5 µM (active). H-FNYESTGPFTAK-OH: the Kd (protein: EH domain-containing protein 1 C-terminal domain, PDB entry 2kfh) is 2400 µM (active). With H-FNYESTDPFTAK-OH, the Kd (protein: EH domain-containing protein 1 C-terminal domain, PDB entry 2kfg) was 1200 µM (active). Regarding `COC1=CC=C2CC3C4CC5OCOC5CC4CCN3C[C@H]2[C@@H]1OC` (stereo partly specified), under “protein: Putative regulatory protein, PDB entry 3vw2”, the Kd is 17.9 µM (active).

As to `Cc1cc2c([nH]1)NC(=O)N([C@@H]1O[C@H](CO)[C@@H](O)[C@H]1O)C2`, the Kd (protein: NupC family protein CNT-7C8C, PDB entry 4pd8) was 0.94 µM (active). Turning to H-DDISLLK-OH, for the setting “protein: human GGA1(Golgi-localizing, ?-adaptin ear homology domain, ARF-interacting) VHS domains, PDB entry 1ujj”, the equilibrium dissociation constant (Kd) is 0.8 µM (active). Consider `CC[C@H](C)[C@H](NC(=O)[C@H](CC(=O)O)NC(=O)[C@@H](N)CC(=O)O)C(=O)N[C@@H](CO[P+](O)(O)O)C(=O)N[C@@H](CC(C)C)C(=O)N[C@@H](CC(C)C)C(=O)N[C@@H](CCCCN)C(=O)O`, for which, for the setting “protein: human GGA1(Golgi-localizing, ?-adaptin ear homology domain, ARF-interacting) VHS domains, PDB entry 1ujk”, the dissociation constant (Kd) is 0.27 µM (active). For `Cc1nc2ccccc2c(-c2ccc3c(c2)CCCO3)c1[C@H](OC(C)(C)C)C(=O)O`, under “protein: Integrase IN CCD (H171T mutant), PDB entry 4tsx”, the Kd was 10.3 µM (active). For `CN(C)Cc1c[nH]c2c(CCCO)cccc12`, the Kd (protein: Phospholipase A2 VRV-PL-VIIIa, PDB entry 4qgd) is 0.037 µM (active). For `C[C@H](N)C(=O)N[C@@H](CO[P+](O)(O)O)C(=O)N[C@@H](CCC(N)=O)C(=O)N[C@@H](CCC(=O)O)C(=O)N[C@@H](Cc1ccc(O)cc1)C(=O)O`, the Kd (protein: Mediator of DNA damage checkpoint protein 1(MDC1/NFBD1), PDB entry 2azm) is 2.2 µM (active). For the compound H-TNEFYA-OH, the Kd (protein: the PDZ Tandem of Syntenin 1, PDB entry 1ybo) is 160 µM (active). For the compound H-TNLYML-OH, where the note is “protein: E. coli UDP-N-acetylglucosamine acyltransferase (LpxA), PDB entry 4j09”, the dissociation constant Kd is 17 µM (active). H-DAEFRA-OH: where the note is “protein: 3D6 FAB ANTIBODY, PDB entry 4onf”, the Kd is 0.0012 µM (active). Consider H-TYKFFEQ-OH, for which the dissociation constant (Kd) (protein: adaptor protein complex 4 (AP-4) mu4 subunit C-terminal domain D190A mutant, PDB entry 4mdr) was 40.6 µM (active). Regarding `Oc1ccc(F)cc1O`, the Kd was 75 µM (active) (protein: Protocatechuate 3,4-dioxygenase alpha chain 3,4-PCD, PDB entry 4whq); 75 µM (active) (protein: Protocatechuate 3,4-dioxygenase alpha chain 3,4-PCD, PDB entry 4whr); 75 µM (active) (protein: Protocatechuate 3,4-dioxygenase alpha chain 3,4-PCD, PDB entry 4whs). For the compound H-MFAAFDYIA-OH, the Kd (protein: 3-phosphoinositide-dependent protein kinase 1 PDK1, PDB entry 4rrv) is 0.04 µM (active). Take `CSCC[C@H](NC(=O)[C@@H](N)CC(=O)O)C(=O)N[C@@H](Cc1ccc(O)cc1)C(=O)N[C@@H](C)C(=O)O` (H-DMYA-OH): the Kd (protein: E3 ubiquitin-protein ligase RNF31 HOIP PUB Domain, PDB entry 4p0b) is 0.29 µM (active).
